Measured values as given in the supplement of paper PMC9694430.
Structures can show the parent of a compound that is named as a salt.

Test system: LOC_OS03G50810-cb003
Assay: thermal shift delta Tm vs DMSO control; higher = stronger stabilization (binding)
Conditions: 12.5 µM; protein concentration 2 µM
Summary of the method: (§1)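 Thermal shift values come from differential scanning fluorimetry on purified rice kinase domains made in E. coli, with melting temperatures obtained from Boltzmann fits. Samples of 19.5 μl held 2 μM kinase, 100 mM potassium phosphate pH 7.5, 150 mM NaCl, 10% glycerol, 5 × SYPRO Orange and compound in DMSO, and were heated from 25°C to 95°C at 0.05°C/s. Each shift is a triplicate mean relative to the DMSO-only protein sample.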
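Note: purified Escherichia coli-expressed rice kinase domain construct.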

Compound	thermal shift delta Tm [°C]
CN1CCN(Cc2ccc(NC(=O)Nc3ccc(Oc4ccnc(N)n4)cc3)cc2C(F)(F)F)CC1	3.62
O=C(NOCCO)c1ccc2cncn2c1Nc1ccc(I)cc1F	0.06
CCCCCCCCCCCCc1ccc(S(=O)(=O)Nc2nncs2)cc1	-0.06

Test system: LOC_OS04G35114-cb001
Assay: as above
Conditions: 12.5 µM; protein concentration 2 µM
Summary of the method: as §1

Compound	thermal shift delta Tm [°C]
CC(C)(C)c1cnc(CSc2cnc(NC(=O)C3CCNCC3)s2)o1	0.29
CN(C)C/C=C/C(=O)Nc1cc2c(Nc3ccc(F)c(Cl)c3)ncnc2cc1O[C@H]1CCOC1 [Afatinib (BIBW2992) Dimaleate]	5.35
O=C1c2c(O)cc(O)cc2OC(c2ccc(O)c(O)c2)C1O (stereo not given) [Taxifolin (Dihydroquercetin)]	0.29
CCN(CC)CCNC(=O)c1c(C)[nH]c(/C=C2\C(=O)Nc3ccc(F)cc32)c1C [Sunitinib Malate]	10.1
COc1cc(Nc2ncc(F)c(Nc3ccc4c(n3)N(COP(=O)(O)O)C(=O)C(C)(C)O4)n2)cc(OC)c1OC [Fostamatinib (R788)]	3.46
CC(C)(C)c1nc(-c2ccc(NC(=O)Nc3cccc(C(F)(F)F)c3)c3ccccc23)c2c(N)nccn12 [kira6]	3.47
CNC(=O)c1cc(Oc2ccc(NC(=O)Nc3ccc(Cl)c(C(F)(F)F)c3)cc2)ccn1 [Sorafenib Tosylate]	0.98
CC(=O)Nc1nc(C)c(-c2ccc(Cl)c(S(=O)(=O)NCCO)c2)s1	1.53
CCc1nc(-c2cccc(C)c2)c(-c2ccnc(NC(=O)c3ccccc3)c2)s1	1.27
C[C@@]1(C(=O)Nc2ccc(F)nc2)CCCN1c1nc(Nc2cc(C3CC3)n[nH]2)c2cccn2n1	2.02
COc1ccc(Cl)cc1NC(=O)Nc1cc(C)nc2ccccc12	0.93
C=CC(=O)Nc1cccc(Nc2nc(Nc3ccc(OCCOC)cc3)ncc2F)c1	3.89
CC(C)c1c2cc(-c3ccnc(NC4CCC(NC5CCOCC5)CC4)n3)ccc2nn1C (stereo not given)	2.72
C[C@H]1CNC(=O)c2cnn3ccc(nc23)N[C@H](C)c2cc(F)ccc2O1	2.45
Cn1cc(-c2ccc3c(c2)CCN3C(=O)Cc2cccc(C(F)(F)F)c2)c2c(N)ncnc21	2.08
Cn1c(=O)c(F)c(Nc2ccc(I)cc2F)c2c(=O)n(C[C@@H](O)CO)cnc21	0.35
CNC(=O)c1cccc(-c2ccc3c(N4CCOC[C@@H]4C)nc(N4CCOC[C@@H]4C)nc3n2)c1 [Vistusertib (AZD2014)]	-0.19
Cc1nc(Nc2cnn(C3CCNCC3)c2)nc2c1N(C)C(=O)c1cc3ccccc3cc1N2C	1.48
COc1cc2/c(=N/c3ccc(Br)cc3F)nc[nH]c2cc1OCC1CCN(C)CC1 [Vandetanib (ZD6474)]	8.6

Compound	thermal shift delta Tm [°C]
CCn1c(C(=O)N(C2CC2)C2CC2)cc2c3c(ncn3C)c(Nc3cc(C)n(C)n3)nc21	2.5
OCCn1cc(-c2cnc3nnn(Cc4ccc5ncccc5c4)c3n2)cn1	0.87
N#CC[C@H](C1CCCC1)n1cc(-c2ncnc3[nH]ccc23)cn1	0.65
CCn1nc(C2CCN(C(=O)CCO)CC2)nc1-c1cnc(N)c(-c2nnc(C(C)(C)C)o2)n1	4.72
CC(C)(C)c1cc(NC(=O)Nc2ccc(Oc3ccnc4[nH]c(=O)cnc34)cc2F)n(-c2ccccc2)n1	0.44
CO[C@H]1CC[C@H](N2C(=O)CNc3ncc(-c4ccc(C(C)(C)O)nc4)nc32)CC1	-0.71
CC[C@@H]1C(=O)N(C)c2cnc(Nc3ccc(C(=O)N[C@H]4CC[C@H](N5CCN(CC6CC6)CC5)CC4)cc3OC)nc2N1C(C)C [Volasertib (BI 6727)]	1
COc1ccc2c(c1)[C@]1(C[C@H]1c1ccc3c(/C=C/c4ccc(CN5C[C@@H](C)O[C@@H](C)C5)cc4)n[nH]c3c1)C(=O)N2	4.47
O=C(Nc1nc2cccc(-c3ccc(CN4CCS(=O)(=O)CC4)cc3)n2n1)C1CC1 [Filgotinib (GLPG0634)]	1.37
CCn1c(-c2nonc2N)nc2c(C#CC(C)(C)O)ncc(OC[C@H]3CCCNC3)c21	0.41
Cc1cnc(Nc2ccc(OCCN3CCCC3)cc2)nc1Nc1cccc(S(=O)(=O)NC(C)(C)C)c1	3.12
Cc1cc(Nc2cc(N3CCN(C)CC3)nc(/C=C/c3ccccc3)n2)n[nH]1 [ENMD-2076 L-(+)-Tartaric acid]	6.49
CC#CC(=O)N1CC[C@@H](n2c(=O)n(-c3ccc(Oc4ccccc4)cc3)c3c(N)ncnc32)C1 [ONO-4059 (GS-4059) hydrochloride]	0.12
CCN1CCN(Cc2ccc(Nc3ncc(F)c(-c4cc(F)c5nc(C)n(C(C)C)c5c4)n3)nc2)CC1	2.79
CN(C)C[C@@H]1CCn2cc(c3ccccc32)C2=C(C(=O)NC2=O)c2cn(c3ccccc23)CCO1	6.19
CN1CCN(Cc2ccc(NC(=O)Nc3ccc(Oc4ccnc(N)n4)cc3)cc2C(F)(F)F)CC1	0.16
O=C(NOCCO)c1ccc2cncn2c1Nc1ccc(I)cc1F	-0.73
CCCCCCCCCCCCc1ccc(S(=O)(=O)Nc2nncs2)cc1	0.41
